Experimental data reported in PubChem BioAssay (NCI).
This is part of a sample that, as a whole, favours compounds with a hit. Of some 83,000 tested, about 20% had one in any assay.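 Each cell line was grown in a 96-well plate and treated with one concentration of compound for 48 hours. Values below 10 were considered active.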 A number with no mark means an inactive call. The source made the active and inactive calls.

The compounds below were run on HS 578T breast (assay: NCI-60 one-dose screen, 48 h (100 = growth as untreated, 0 = no growth, -100 = all killed)). Details: 10 µM unless noted.

| SMILES | growth |
| --- | --- |
| CC(C)=CCC[C@](C)(O)[C@H]1CC[C@]2(C)[C@@H]1CC[C@@H]1[C@@]3(C)C/C(=C/c4ccccc4)C(=O)C(C)(C)[C@@H]3CC[C@]12C | 91.3% |
| O=C1Nc2ccccc2/C1=C\c1c(-c2ccc(F)cc2)nc2ccccn12 | 91.5% |
| CC(c1ccccc1)C(C(=O)c1ccccc1)c1ccccc1 (stereo not drawn) | 91.2% |
| CC(=O)[C@H]1CCC/C=C/[C@@H]2C[C@H](O)C[C@H]2[C@H](O)/C=C/C(=O)O1 | 36.9% |
| O=C1C=CC(=O)N1c1cccc(Cl)c1 | 113% |
| COc1cc(/C=C\c2cc(/C=C\c3ccc(O)c(OC)c3)n(C(=O)COc3ccccc3)n2)ccc1O | 22.5% |
| N#C/C(=C\c1cccc(C#N)c1)c1ccccc1 | 106% |
| COc1cc2cc(Oc3cccc(NC(=O)Nc4cc(C(F)(F)F)cc(C(F)(F)F)c4)c3)c(C)nc2cc1OC | -10.7% (active) |
| Cc1ccc(-n2nc3c(c(C#N)c2=O)CC(c2ccccc2[N+](=O)[O-])C([N+](=O)[O-])=C3O)cc1 (stereo not drawn) | 77.7% |
| CCN(c1ccccc1)S(=O)(=O)c1cc([N+](=O)[O-])ccc1Cl | 82% |
| Cc1nc2sccn2c1-c1cn2ccsc2n1 | 87% |
| Cc1cc(Cl)nc(N(CCNc2ccnc3cc(Cl)ccc23)Cc2ccccn2)n1 | 87.3% |
| CSc1nc2sc3cccc(Cl)c3n2c(=N)c1C#N | 98.2% |
| COc1ccc(C(=O)CC#N)cc1 | 110% |
| COC(=O)C(CC=O)C(=O)C(=O)Nc1cccc(C(F)(F)F)c1 (stereo not drawn) | 90.6% |
| COc1cc(/C=C\c2cc(OC)c(OC)c(OC)c2)cc(N)c1OC | 90.1% |
| CC1(C)NCCC[C@]2(C)[C@H]3CC[C@@H]4[C@H]5[C@H](C(=O)/C=C/c6ccco6)CC[C@]5(CO)CC[C@@]4(C)[C@]3(C)CC[C@@H]12 | 86.8% |
| O=C(/C=C/c1c(-c2ccc(Cl)cc2)nn(-c2ccccc2)c1C(F)(F)F)c1ccc(Cl)cc1 | 92.2% |
| Cn1cc(-c2csc(-c3c[nH]c4ccccc34)n2)c2ccnc(Cl)c21 | 80.8% |

| SMILES | growth |
| --- | --- |
| O=C1CC(=O)OC(c2ccc([N+](=O)[O-])cc2)O1 | 13.1% |
| C=CCn1c(-c2ccc(-c3nc4ccc(C)cc4[nH]3)cc2)n[nH]c1=S | 102% |
| Cn1cc(-c2nc(-c3c[nH]c4c(Cl)nccc34)cs2)c2cc(Br)ccc21 | 85.6% |
| COc1cc(C2C3=C(COC3=O)N(CCO)c3cc4c(cc32)OCO4)cc(OC)c1OC (stereo not drawn) | -6.37% (active) |
| CC(C)c1ccc(Nc2ccc3c(OCCCN4CCN(C)CC4)cccc3n2)cc1 | 77% |
| COc1cc(NC(=O)CSc2nc3ccc(C)cc3c(=O)n2Cc2ccccc2)cc(OC)c1OC | 44.9% |
| N#Cc1c(-c2cccc([N+](=O)[O-])c2)nc(SCC(=O)c2ccc(Cl)cc2)[nH]c1=O | 97.6% |
| COc1cc(CC(=O)n2ncc3ccc(N)cc32)cc(OC)c1OC | 103% |
| Oc1ccc(C2c3ccccc3Oc3ccccc32)c2cccnc12 | 77.6% |
| COc1cc(C2C3=C(COC3=O)N(CCO)c3cc4c(cc32)CCC4)cc(OC)c1OC (stereo not drawn) | 14.5% |
| Cc1ccc(-c2nc3ccccn3c2/C=C2/C(=O)Nc3cc(Cl)ccc32)cc1 | 101% |
| CCNc1nc2ccc(Nc3ccnc4cc(Cl)ccc34)cc2[nH]1 | 91.4% |
| N#CC(C(=O)/C(=N/NC(=O)c1ccccc1O)C(C#N)c1ccccc1)c1ccccc1 (stereo not drawn) | 24.1% |
| C#Cc1cccc(NC(=O)c2cccc(NC(=O)CCl)c2)c1 | 31.8% [8.25 µM] |
| Cc1nc2ccc(Cl)cn2c1-c1nnc(SCc2ccc([N+](=O)[O-])cc2)o1 | 45.6% |
| Cc1c2cc[nH]c(=O)c2c(C)c2c1[nH]c1cc(OCCN3CCN(C)CC3)ccc12 | 15.1% |
| Cc1cc2c(c(C)c1Cl)C(=O)/C(=C/c1ccc(O)c(O)c1)O2 | 94% |
| O=C1/C=C/[C@@H](O)[C@@H]2C[C@@H](O)C[C@H]2/C=C/CCC[C@H](CCc2ccc3ncccc3c2)O1 | 41% |
| COc1ccc(-c2cnc3c(-c4cccc5ncccc45)cnn3c2)cc1 | 25.4% |
